From PubChem BioAssay AID521 (Sanford-Burnham Center for Chemical Genomics, 2006)
About 730 (0.66%) of roughly 110,000 compounds were called active. This is one part of a sample in which actives are shown more often than they occur. Unmarked numbers belong to inactive results. No stated cut-off is given here; in the data, active means inhibition above about 50%; inconclusive means no clear call, values can overlap the other calls; inactive means below that.

target: Tyrosine-protein phosphatase non-receptor type 7 (Homo sapiens) (UniProt P35236); test: HePTP tyrosine phosphatase activity blockers – biochemical, absorbance, leukemia target, primary screen (AID 521); conditions: recombinant HePTP phosphatase activity, OD absorbance; at 20 µM; stronger effect = higher value;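 further: plate controls were vehicle for no effect and reference inhibitor for full effect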
Sequence (P35236 whole entry, looked up): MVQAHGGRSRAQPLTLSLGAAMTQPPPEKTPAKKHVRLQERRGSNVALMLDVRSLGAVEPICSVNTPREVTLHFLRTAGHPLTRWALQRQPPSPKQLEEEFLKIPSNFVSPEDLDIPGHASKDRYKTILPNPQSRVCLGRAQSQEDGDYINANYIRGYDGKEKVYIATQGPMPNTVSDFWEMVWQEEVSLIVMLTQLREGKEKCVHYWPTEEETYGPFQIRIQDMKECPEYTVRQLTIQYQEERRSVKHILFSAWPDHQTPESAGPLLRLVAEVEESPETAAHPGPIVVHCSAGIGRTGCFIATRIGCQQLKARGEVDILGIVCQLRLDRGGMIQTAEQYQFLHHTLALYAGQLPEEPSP

Compound	inhibition
COc1cccc(CN2CCN(C(=O)COc3ccccc3)CC2)c1OC	3.3%
CCOP(=O)(OCC)C(=C(Cl)Cl)C(C(=O)OC)C(=O)OC	11.5%
C=CCSc1nc2ccccc2c(=O)n1-c1ccccc1OC	11.5%
CCOc1cc(C=C2C(=O)NC(=O)NC2=O)cc(Br)c1OCCOc1ccccc1C	3.9%
C=CCN1C(=O)/C(=C\c2cccn2-c2cccc([N+](=O)[O-])c2)C(=O)NC1=S	98.9% (active)
